According to PubChem BioAssay (EPA / NIEHS):
Inconclusive results are not listed. Active and inactive are the calls of the source. How the source made its calls: active means hit-call score of the fitted dose curve at least 0.9, where 1 is the maximum; inconclusive means response in the unintended direction; inactive means score below 0.9.

target: human Peroxisome Proliferator-activated Receptor delta (PPARd), PPARD (gene 5467) (UniProt Q03181); assay: ATG_PPARd_TRANS: Attagene TRANS-FACTORIAL HepG2 Assay for human Peroxisome Proliferator-activated Receptor delta (PPARd) (AID 2283002)
Sequence (Q03181 whole entry, looked up): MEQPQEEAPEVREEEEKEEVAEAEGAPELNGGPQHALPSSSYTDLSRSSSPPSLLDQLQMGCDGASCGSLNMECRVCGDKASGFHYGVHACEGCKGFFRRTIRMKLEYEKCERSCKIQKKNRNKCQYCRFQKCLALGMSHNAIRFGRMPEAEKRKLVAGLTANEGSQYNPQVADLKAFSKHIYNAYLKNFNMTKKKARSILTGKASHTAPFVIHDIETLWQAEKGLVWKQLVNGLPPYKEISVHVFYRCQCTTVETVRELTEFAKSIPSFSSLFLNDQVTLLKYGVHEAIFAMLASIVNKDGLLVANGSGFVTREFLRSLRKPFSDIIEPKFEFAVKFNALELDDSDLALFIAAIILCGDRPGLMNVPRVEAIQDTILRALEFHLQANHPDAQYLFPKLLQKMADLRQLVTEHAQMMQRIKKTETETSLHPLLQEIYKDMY
Procedure: ATG_TRANS is a cell-based, multiplexed-readout assay that uses HepG2, a human liver cell line, with measurements taken at 24 hours after chemical dosing in a 24-well plate.ATG_PPARd_TRANS is one of 30 assay component(s) measured or calculated from the ATG_TRANS assay. It is designed to make measurements of mRNA induction, a form of inducible reporter, as detected with fluorescence intensity signals by Reverse transcription polymerase chain reaction (RT-PCR) and Capillary electrophoresis technology.Data from the assay component ATG_PPARd_TRANS was analyzed into 1 assay endpoint. This assay endpoint, ATG_PPARd_TRANS, was analyzed in the positive analysis fitting direction relative to DMSO as the negative control and baseline of activity. Using a type of inducible reporter, measures of mRNA for gain-of-signal activity can be used to understand the reporter gene at the transcription factor-level as they relate to the gene PPARD. Furthermore, this assay endpoint can be referred to as a primary readout, because this assay has produced multiple assay endpoints where this one serves a reporter gene function. To generalize the intended target to other relatable targets, this assay endpoint is annotated to the nuclear receptor intended target family, where the subfamily is non-steroidal.
Human liver HepG2 cells are transiently transfected with multiple reporter transcription units (MRTUs) in 6-well plates using FuGene 6 reagent (Roche; 3 ml FuGene/1 mg DNA). The MRTU constructs are regulated by a cis-regulating element (promoter). […] A major difference between the CIS and TRANS system is that in CIS activities of endogenous TFs are measured, whereas the TRANS assay evaluates changes in activities of exogenous, chimeric NR-Gal4 proteins. […] At the end of 24 hour incubation, total RNA was isolated using TriZol reagent (Invitrogen). The isolated RNA is then reverse-transcribed using oligo(dT) primer and Mo-MLV reverse transcriptase (Invitrogen) with DNAse I (Ambion) treatment for 30 min. The one-tenth of the produced cDNA was amplified by PCR using Taq DNA polymerase (Invitrogen) and two reporter sequence-specific primers. The PCR products were fluorescently labeled by primer extension with 6-arboxyfluorescein (6-FAM) 5'-labeled reporter sequence-specific primer (2 min at 95 C, 20 s at 68 C and 10 min at 72 C) and these products were digested with 5U of HpaI (New England Biolabs) for 2h at 37 C. The fragments were purified using Qiaquick PCR columns (Qiagen), analyzed on an ABI 3130xL genetic analyzer (Applied Biosystems) with peak positions identified by using a set of X-rhodamine (ROX)-labeled MapMarker1000 molecular weight standards (BioVentures). The raw capillary electrophoresis data was processed using Attagraph software (Attagene).

outcome, inactive:
CCCCCc1ccco1
CC(C)(C)OC(=O)c1ccc(O)cc1
C=C(C)CNCC
CCc1ccc(O)cc1
COc1cc(C(C)C)ccc1C
CC1(C)O[C@@H]2C[C@H]3[C@@H]4CCC5=CC(=O)C=C[C@]5(C)[C@@]4(F)[C@@H](O)C[C@]3(C)[C@]2(C(=O)CO)O1
O=C1NC2NC(=O)NC2N1 (stereo not given)
CCc1ccc(O)c(OC)c1
CCCCCCCCC=CCCCCCCCC1=NCCN1CCO
COC(=O)C=C(C)CCC=C(C)C
CCCCCCC(CO)CCCC (stereo not given)
CN1C(=O)c2ccccc2C1=O
CCCCCCCCCCCC(=O)OC[C@@H](O)[C@H]1OC[C@H](O)[C@H]1O
COC(=O)Nc1ccc(Cl)c(Cl)c1
CCc1ncc(C)[nH]1
OCC(O)c1ccccc1 (stereo not given)
Cc1ncc[nH]1
O=[N+]([O-])c1ccc(O)cc1C(F)(F)F
C=COCCOCCOC=C
C=C(C)C(=O)OCCOC1CC2CC1C1C=CCC21 (stereo not given)
Cc1c(C2(c3cc(Br)c(O)c(Br)c3C)OS(=O)(=O)c3ccccc32)cc(Br)c(O)c1Br
CCCCCCCCCCCCCCCC(=O)OC/C=C(C)/C=C/C=C(C)/C=C/C1=C(C)CCCC1(C)C
Cc1cc(=O)oc2cc(N(C)C)ccc12
CC1(C)CCC[C@]2(C)[C@H]3CCO[C@]3(C)CC[C@@H]12
C=C1C[C@]23C[C@@]1(O)CC[C@H]2[C@@]12C=C[C@H](O)[C@@](C)(C(=O)O1)[C@H]2[C@@H]3C(=O)O
O=C1OC[C@H](Cc2cccc(O)c2)[C@H]1Cc1cccc(O)c1
CS(=O)(=O)OCCCCOS(C)(=O)=O
CS(=O)(=O)c1ccc(Cl)cc1
C[N+](C)(C)CCCCCC[N+](C)(C)C
C=CC(=O)OCCC#N
C=CCCCCCCCCCC
CC(C)(CO)[C@@H](O)C(=O)NCCC(=O)O
[O-]n1ccccc1=S.[O-]n1ccccc1=S.[Zn+2]
CC(C=O)Cc1ccc(C(C)(C)C)cc1 (stereo not given)
CCOC(=O)C(C#N)=C(c1ccccc1)c1ccccc1
CC(C)(C)CC(C)(C)c1ccc(OCCOCC[N+](C)(C)Cc2ccccc2)cc1
CC(C)(C)C1=CC(=O)C(C(C)(C)C)=CC1=O
CC(C)CCCCCCCCCCCCCCC(=O)O
c1ccc2cc(Nc3ccc(Nc4ccc5ccccc5c4)cc3)ccc2c1
CN(C)c1cccc(O)c1
